Shown are actives, neighbours in structure and some others; about 8.7% of the full set was active somewhere.
BAZ2B inh: blocks human BAZ2B. Potency, µM (series often up to 114 µM), for inactives: top-dose activity change, negative = inhibition, usual class: inhibitors. AlphaScreen BAZ2B-H3K14Ac peptide displacement. 360,000 tested, 4.4% active. Q9UIF8. AID 504333; also: % is scaled to controls: 0 for no effect and ±100 for the full control effect; nearly all actives have a fitted effect of over 60% in size
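Complex of BAZ2B and biotin-H3K14Ac (50 nM apiece) forms over 30 min at RT, then faces library compounds up to 110 uM for another 30 min; AlphaScreen beads added, 20 min dark incubation, luminescence read.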
HP1b binding inh: HP1-beta chromodomain-methylated histone interaction inhibition. Potency, µM (doses to about 114 µM), for the others: at the highest dose activity change, negative = inhibition, most hits filed as inhibitors. AID 540317. 390,000 tested, 0.56% active. AlphaScreen HP1-beta / biotin-H3K9me3 peptide binding; also: nearly all actives have a fitted effect of over 70% in size
Target sequence (P83916 whole entry, looked up): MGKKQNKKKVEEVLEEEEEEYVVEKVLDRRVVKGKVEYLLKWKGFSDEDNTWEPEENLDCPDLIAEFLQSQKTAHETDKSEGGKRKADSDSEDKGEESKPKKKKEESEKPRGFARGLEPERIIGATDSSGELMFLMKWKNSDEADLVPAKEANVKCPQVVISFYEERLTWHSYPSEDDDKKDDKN
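AlphaScreen: HP1-beta (50 nM) preformed 30 min with biotin-H3(1-18)K9me3 peptide (50 nM) in PBS pH 7.4, 0.01% Tween-20. Compound added for 30 min at RT, then streptavidin donor/nickel chelate acceptor beads (10 ug/mL) for 30 min.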
ALOX12 inh: inhibitors of human 12S-lipoxygenase ALOX12; AID 1671190; Potency, µM (top dose mostly 108 µM), for inactives: at the top dose activity change, negative = inhibition, usual class: inhibitors; 580,000 tested, 1.1% active; purified 12hLO, xylenol orange hydroperoxide absorbance; also: % is scaled to controls: 0 for no effect and ±100 for the full control effect
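Purified human 12hLO (150 nM final) in 25 mM Hepes, 0.01% Triton X-100, pH 7.0 was preincubated 15 min at room temperature with compound. Then 40 uM arachidonic acid was added, 30 min. Hydroperoxide was read by Fe-XO absorbance ratio 573/405 nm.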
Sfp inh: blocks B. subtilis Sfp PPTase activity. Q9F4F7. Biochemical Sfp PPTase activity, qHTS. Potency, µM, without a hit: largest response in the series, negative = inhibition, actives largely listed as inhibitors. 310,000 tested, 3.5% active. AID 1490;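 also: the enzyme is Sfp with the accession as filed and its product quenches rhodamine fluorescence; 0% = enzyme reaction without inhibitor and -100% = no enzyme wells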
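Sfp 15 nM + cpd, 15 min RT; start w/ rhodamine-CoA 5 uM, BHQ-2-YbbR 12.5 uM (final); 50 mM Hepes pH 7.6, 10 mM MgCl2, 0.01% NP-40, 0.01% BSA; read 525/598 nm at 0 and 30 min.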
JMJD2A Tudor: inhibitors of human JMJD2A Tudor domain. 390,000 tested, 4.4% active. AlphaScreen JMJD2A-Tudor / H3K4me3 peptide binding. O75164. AID 504339. Potency, µM (series often up to 114 µM), without a hit: top-dose activity change, negative = inhibition, actives largely listed as inhibitors; also: % is scaled to controls: 0 for no effect and ±100 for the full control effect; nearly all actives have a fitted effect of over 50% in size
G9a block: inhibitors of human histone lysine methyltransferase G9a; Q96KQ7; G9a H3K9 monomethylation, AlphaScreen, 2 h; Potency, µM (top dose mostly 102 µM), without a hit: at the highest dose activity, negative = inhibition, usual class: inhibitors; 350,000 tested, 8.8% active; AID 504332; also: % is scaled to controls: 0 for no effect and ±100 for the full control effect; nearly all actives have a fitted effect of over 75% in size
Target sequence (Q96KQ7 913-1193 limits assumed): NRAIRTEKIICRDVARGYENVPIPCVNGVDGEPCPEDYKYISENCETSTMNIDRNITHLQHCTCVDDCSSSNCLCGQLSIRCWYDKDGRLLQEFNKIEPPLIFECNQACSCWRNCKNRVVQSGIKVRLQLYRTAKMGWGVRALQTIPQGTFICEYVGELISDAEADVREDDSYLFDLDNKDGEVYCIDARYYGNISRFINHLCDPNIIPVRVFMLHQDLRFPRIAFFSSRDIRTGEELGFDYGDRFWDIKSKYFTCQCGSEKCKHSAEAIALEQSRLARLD
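Step 1: enzyme (final 20 nM) with compound, 15 min RT. Step 2: substrate peptide 500 nM and SAM 20 uM, 2 h RT. Step 3: anti-H3K9me1 antibody and AlphaScreen beads, 10 min, then plate read.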
Starred values were filed as active, the others as inactive; ? = inconclusive; nt = no result given; ! = a repeat was not active; [ ] = dose if it differs, or a comment. Calls follow the shape of the dose curve; as a rule, active = well fitted curve in the direction sought with a large enough effect; inconclusive = small, poorly fitted or top-dose-only effect, or another doubt; inactive = no such curve, though single readings can be large; an effect the other way counts as inactive or inconclusive. Potency is read from the fitted curve at half-maximal effect.

SMILES | BAZ2B inh | HP1b binding inh | ALOX12 inh | Sfp inh | JMJD2A Tudor | G9a block
Cn1c(-c2cccnc2)cc2cnc(Nc3ccc(OC(F)(F)F)cc3)cc21 | nt | nt | -5.7% | nt | nt | nt
Cc1ccccc1C(=O)N1CCC(N2CC3CCCN3C2=O)CC1 (stereo unspecified) | nt | nt | 12.3%[176 µM] | nt | nt | nt
CCOc1ccc(S(=O)(=O)Nc2cccc(C(=O)N3CCN(c4ccc(OC)cc4)CC3)c2)cc1 | ? | -11.7% | -24.2% | -2.9% | ? | 11.2µM*
Cc1ccccc1OCC(=O)Nc1cc(S(=O)(=O)N2CCOCC2)ccc1N1CCCC1 | ? | 24.7% | 15.3% | nt | -33.8% | -7.8%[12.7 µM]
CCc1ccc2[nH]c(=O)c(C(c3nnnn3CCOC)N3CCN(c4ccccc4F)CC3)cc2c1 (stereo unspecified) | -36.0% | 6.2% | ? | 8.91µM* | -29.5% | ?
COc1ccc2cc(S(=O)(=O)N3CCCC3)c(=O)oc2c1 | nt | nt | 10.0% | nt | nt | nt
COc1ccc(Oc2c(C)oc3cc(OCC(=O)N4CCCCCC4)ccc3c2=O)cc1 | nt | nt | -13.5% | nt | nt | nt
CC(=O)Nc1ccc(CN2C(=O)OC3(CCN(C(=O)c4ccnn4C)CC3)C2(C)c2ccccc2)cc1 (stereo unspecified) | nt | nt | 63.7% | nt | nt | nt
COc1ccc(/C=N/n2c(-c3ccccc3)n[nH]c2=S)cc1 | ? | -15.6% | ? | -5.6% | 25.1µM* | 1.41µM*
N#Cc1c(SCC(=O)Nc2nc3ccc(Br)cc3s2)sc2c(O)cc(=O)[nH]c12 | 20µM* | 22.4µM* | 15.8µM* | -8.1% | 25.1µM* | 39.8µM*
CN(C)c1cccc(C(=O)NCc2ccccc2)c1 | -17.4% | -6.9% | 17.1% | -0.8% | -27.1% | -8.5%
Nc1ccc(Oc2ccc3nc(-c4ccccc4)c(-c4ccc([N+](=O)[O-])cc4)nc3c2)cc1 | ? | -35.8% | 87.5% | 18.0% | ? | 31.6µM*
COc1ccc(N2CCN(C(=O)c3ccc(Cn4c(=S)[nH]c5ccc(N6CCOCC6)cc5c4=O)cc3)CC2)cc1 | -2.5% | 7.0% | -2.0% | 70.8µM* | -26.9% | ?
CCCCOC(=O)CSC1=C(C#N)C(c2ccccc2OCC)C(C#N)C(=O)N1 (stereo unspecified) | 50.1µM* | -3.4% | nt | -8.6% | -35.8% | 29.1%[0.501 µM]
COc1ccc(OC)c(NC(=O)c2sc3nc4c(cc3c2N)CCCCCC4)c1 | 0.9% | 45.7% | -26.6% | nt | -7.6% | -28.0%[59 µM]
N#Cc1ccccc1Sc1ccccc1C(=O)NCC(c1ccco1)N1CCCCC1 (stereo unspecified) | -7.4% | 23.2% | -2.4% | nt | -26.5% | ?
c1ccc(Nc2nc(CSc3ncn[nH]3)cs2)cc1 | -27.9% | 14.2% | -3.8% | -38.9% | 3.3%[57.1 µM] | 22.4µM*
COc1ccc(OC)c(CNc2ccc(F)c(Cl)c2)c1 | ? | -4.0% | -26.4% | 3.2% | ? | 50.1µM*
Cc1ccc(C(=O)Nc2ccc(S(=O)(=O)Nc3cnc4ccccc4n3)cc2)cc1 | -5.0% | 39.3% | ? | 15.8% | -13.0% | 50.1µM*
COc1ccc(C(=O)Oc2ccc(C3NC(=O)c4c(sc5c4CCN(C)C5)N3)cc2OC)cc1 (stereo unspecified) | 6.7% | ? | 49.8% | nt | 56.2µM* | 25.9%[59 µM]
O=C(O)/C=C/c1ccsc1 | nt | nt | 0.5% | nt | nt | nt
C(CCN1CCOCC1)CN1CCOCC1 | nt | nt | -2.7% | nt | nt | nt
COc1ccc(NC(=O)CSc2n[nH]c(-c3ccccn3)n2)cc1 | 3.55µM* | 35.5% | 18.0% | -13.4% | 3.98µM* | -3.1%
COc1ccc2cc(C3CN(C(=O)c4cccn4C)CCO3)ccc2c1 (stereo unspecified) | nt | nt | -14.1% | nt | nt | nt
O=C1C=C(N2CCN(c3ccccn3)CC2)C(=O)c2c(O)ccc(O)c21 | nt | ? | -22.6% | nt | 31.6µM* | nt
O=C1C=C(c2ccccc2)C[C@H](c2cccs2)[C@H]1n1nnc([N+](=O)[O-])n1 | ? | ? | 50.1µM* | -2.4% | ? | ?
CCC1S/C(=C(\C#N)C(=O)NCc2ccco2)N(c2ccc(Br)cc2)C1=O (stereo unspecified) | ? | 3.0% | ? | -3.3% | -14.9% | ?
CN(CCCC(=O)Nc1ccc(OC(F)F)cc1)S(=O)(=O)c1ccc(F)cc1 | -6.8% | 21.9% | 4.0% | -3.3% | 0.7% | 44.7µM*
c1ccc(CSc2nnc(SCc3ccccn3)s2)nc1 | 4.6% | 23.6% | -9.5% | 9.9% | -6.5% | -10.4%[2.33 µM]

Screens deposited in PubChem BioAssay by National Center for Advancing Translational Sciences (NCATS).
